Reference: PubChem BioAssay (NCATS)
Several values for one entry are separate records, joined by “and”; a condition that tells them apart may be missing. Equal values may be shown once. Inconclusive results are not listed. Activity calls are given as the source filed them. The call rests on the fitted dose curve; in most records, active means well fitted curve in the direction sought with a large enough effect; inconclusive means small, poorly fitted or top-dose-only effect, or another doubt; inactive means no such curve, though single readings can be large; an effect the other way counts as inactive or inconclusive.

Columns and labels:
CRL-7250 = normal cell line; experiment: Cytotoxic Profiling of Annotated Libraries Using Quantitative High-Throughput Screening (AID 1296008); settings: Five cell lines viability, CellTiter-Glo ATP luminescence, 48-72 h; max response: stronger effect = lower value; further: nearly all actives have a fitted effect of over 60% in size; further: potency means the concentration at half of the fitted maximal effect; on max response: on the % scale 0 is the no-effect control and ±100 the full control effect
In short: (§1)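 Cytotoxicity was measured as CellTiter-Glo ATP luminescence, read after 10 min at room temperature. Compound treatment of the cells lasted 48 or 72 hr at 37 degrees Celsius in a qHTS format.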

HEK293 = experiment: as above; settings: Five cell lines viability, CellTiter-Glo ATP luminescence, 48-72 h; max response: stronger effect = lower value
In short: as §1

HaCat [1] = experiment: as above; settings: Five cell lines viability, CellTiter-Glo ATP luminescence, 48-72 h; max response: stronger effect = lower value
In short: as §1

MCC-13 = experiment: qHTS assay to identify novel small-molecules to repurpose for Merkel cell carcinoma treatment (AID 1296009); settings: MCC and control cell lines, CellTiter-Glo viability, 72 h; series mostly up to 46 µM; further: nearly all actives have a fitted effect of over 60% in size; further: potency means the concentration at half of the fitted maximal effect; on activity change, negative = cytotoxicity: on the % scale 0 is the no-effect control and ±100 the full control effect
In short: (§2)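 72 hr, 37 degree celsius; NPC 8-pt / MIPE 11-pt dose response; compound pinned in DMSO; CellTiter-Glo, 10 min RT, luminescence; normalized to no-cell and DMSO controls.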

MCC-26 = experiment: as above; settings: MCC and control cell lines, CellTiter-Glo viability, 72 h; series mostly up to 46 µM
In short: as §2

C33A = experiment: Primary qHTS to identify gynecologic anti-cancer compounds using libraries of approved drugs and bioactive compounds (AID 1345084); settings: Gynecologic cancer cell panel viability, ATPlite luminescence, 48 h; series mostly up to 57.5 µM; further: on the % scale 0 is the no-effect control and ±100 the full control effect; nearly all actives have a fitted effect of over 55% in size
In short: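 ATP-based viability (ATPlite), 1,000 cells/well, 16 h pre-incubation, 48 h compound at 37 C, 5% CO2, 15 min RT before read.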

KB-3-1 = experiment: Cytotoxic Profiling of Annotated Libraries Using Quantitative High-Throughput Screening (AID 1296008); settings: Five cell lines viability, CellTiter-Glo ATP luminescence, 48-72 h; max response: stronger effect = lower value; further: nearly all actives have a fitted effect of over 60% in size; further: potency means the concentration at half of the fitted maximal effect; on max response: on the % scale 0 is the no-effect control and ±100 the full control effect
In short: as §1

NIH3T3 [2] = experiment: as above; settings: Five cell lines viability, CellTiter-Glo ATP luminescence, 48-72 h; max response: stronger effect = lower value
In short: as §1

SC27B = experiment: qHTS profiling for inhibitors of Plasmodium falciparum proliferation (AID 504749); further: nearly all actives have a fitted effect of over 60% in size; further: potency means the concentration at half of the fitted maximal effect; settings: P. falciparum in erythrocytes, SYBR Green DNA, 72 h; series mostly up to 28.7 µM
In short: (§3)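 Infected RBCs, 0.3% parasitemia/2.5% Hct final; cpd 72 h, 37 C, 5% CO2; lysis buffer with saponin/triton/SYBR Green I, o/n RT dark; FI 485/535; norm. to artemisinin (0.29 uM) and DMSO.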

TAB113 = experiment: as above; settings: P. falciparum in erythrocytes, SYBR Green DNA, 72 h; series mostly up to 28.7 µM
In short: as §3

W2 = experiment: as above; settings: P. falciparum in erythrocytes, SYBR Green DNA, 72 h; series mostly up to 28.7 µM
In short: as §3

MKL-1 = experiment: qHTS assay to identify novel small-molecules to repurpose for Merkel cell carcinoma treatment (AID 1296009); settings: MCC and control cell lines, CellTiter-Glo viability, 72 h; series mostly up to 46 µM; further: nearly all actives have a fitted effect of over 60% in size; further: potency means the concentration at half of the fitted maximal effect; on activity change, negative = cytotoxicity: on the % scale 0 is the no-effect control and ±100 the full control effect
In short: as §2

MKL-2 = experiment: as above; settings: MCC and control cell lines, CellTiter-Glo viability, 72 h; series mostly up to 46 µM
In short: as §2

NIH3T3 [3] = experiment: as above; settings: MCC and control cell lines, CellTiter-Glo viability, 72 h; at 44.8 µM (top of the series) unless noted
In short: as §2

UISO = experiment: as above; settings: MCC and control cell lines, CellTiter-Glo viability, 72 h; series mostly up to 46 µM
In short: as §2

WaGa = experiment: as above; settings: MCC and control cell lines, CellTiter-Glo viability, 72 h; series mostly up to 46 µM
In short: as §2

HACAT [4] = experiment: as above; settings: MCC and control cell lines, CellTiter-Glo viability, 72 h; at 44.8 µM (top of the series) unless noted
In short: as §2

HEK293T = experiment: as above; settings: MCC and control cell lines, CellTiter-Glo viability, 72 h; at 44.8 µM (top of the series)
In short: as §2

COc1ccccc1[C@H](c1cccc2ccccc12)[C@@](C)(C#N)C(=O)N1CCC(c2cccc(C(F)(F)F)c2)CC1
inactive: max response (HaCat [1]) -11.9% | Potency (MCC-13) | Potency (MCC-26) | Potency (C33A)
active: Potency (CRL-7250) 26.4 µM | Potency (HEK293) 13.2 µM

COc1ccc(-c2ccc3c(N4CCOC[C@H]4C)nc(N4CCOC[C@H]4C)nc3n2)cc1CO
active: Potency (CRL-7250) 0.0093 µM | Potency (HEK293) 0.0166 µM | Potency (KB-3-1) 0.0118 µM | Potency (NIH3T3 [2]) 0.0662 µM

C1COC(NC(C2CC2)C2CC2)=N1
inactive: Potency (SC27B) | Potency (TAB113) | Potency (W2) | max response (CRL-7250) 1.84% and -1.88% | max response (HEK293) 3.3% and -8.9% | max response (HaCat [1]) 1.37% and -11.9% | outcome (KB-3-1) | outcome (NIH3T3 [2]) | Potency (MCC-13) | Potency (MCC-26) | Potency (MKL-1) | Potency (MKL-2) | outcome (NIH3T3 [3]) | Potency (UISO) | Potency (WaGa) | Potency (C33A)

CC1(C)Cc2c(-c3ccccc3)c(-c3ccc(Cl)cc3)c(CC(=O)O)n2C1
active: Potency (HEK293) 14.6 µM
inactive: max response (CRL-7250) 2.44% | max response (HaCat [1]) -5.26% and -28.4% | max response (KB-3-1) -7.08% | max response (NIH3T3 [2]) -5.92% | Potency (MCC-13) | Potency (MCC-26) | Potency (MKL-1) | Potency (MKL-2) | Potency (UISO) | Potency (WaGa) | Potency (C33A)

COc1ccc(COc2cc3oc(=O)c4cc(C(C)O)ccc4c3cc2OC)cc1 (stereo not drawn)
inactive: outcome (HaCat [1]) | outcome (HACAT [4]) | Potency (MCC-13) | Potency (MCC-26) | Potency (MKL-1) | Potency (MKL-2) | Potency (UISO)
active: Potency (CRL-7250) 10.5 µM | Potency (HEK293) 14.8 µM

CC[C@H](Nc1ncnc2nc[nH]c12)c1nc2cccc(F)c2c(=O)n1-c1ccccc1
inactive: max response (CRL-7250) -4.35% | outcome (KB-3-1) | max response (NIH3T3 [2]) -27.5% | Potency (MCC-13) | Potency (MCC-26) | Potency (MKL-1) | Potency (UISO) | activity change, negative = cytotoxicity (C33A) -4.71% [at 11.6 µM]
active: Potency (HEK293) 23.5 µM | Potency (HaCat [1]) 13.2 µM

COc1ccc(-c2c(-c3ccc(O)cc3O)n[nH]c2C)cc1
inactive: outcome (HaCat [1]) inactive; activator | max response (KB-3-1) -14.6% | max response (NIH3T3 [2]) -24.1% | outcome (HACAT [4]) inactive; activator [at 92 µM] | Potency (MCC-13) | Potency (MCC-26) | Potency (MKL-1) | Potency (MKL-2) | Potency (UISO) | Potency (WaGa)
active: Potency (CRL-7250) 30.3 µM | Potency (HEK293) 27 µM

CC(C)(N)C(=O)N[C@H](COCc1ccccc1)C(=O)N1CCC2(CC1)CN(S(C)(=O)=O)c1ccccc12
active: Potency (HEK293) 23.5 µM
inactive: max response (CRL-7250) -61% | max response (HaCat [1]) -12.2% and 3.47% | max response (KB-3-1) -17.9% and 1.97% | max response (NIH3T3 [2]) -13.8% | Potency (MCC-13) | Potency (MCC-26) | Potency (MKL-1) | Potency (MKL-2) | Potency (UISO) | Potency (WaGa) | Potency (C33A)

CCCS(=O)(=O)Nc1ccc(F)c(C(=O)c2c[nH]c3ncc(Cl)cc23)c1F
inactive: max response (CRL-7250) -1.21% | max response (HaCat [1]) -1.82% | max response (KB-3-1) -9.42% and -0.0181% | max response (NIH3T3 [2]) -18.6% | Potency (MCC-13) | Potency (MCC-26) | Potency (MKL-1) | Potency (MKL-2) | Potency (WaGa) | Potency (C33A)
active: Potency (HEK293) 14.8 µM

CC[C@@H](C)[C@H](NC(=O)[C@H](CC1CCCCC1)NC(=O)c1ccno1)C(=O)N1CCC2(CCc3ccccc32)CC1
inactive: max response (CRL-7250) -8.58% and -11.9% | max response (HEK293) -11.2% | outcome (HaCat [1]) | max response (KB-3-1) -5.09% and 8.53% | max response (NIH3T3 [2]) -7.84% and -2.63% | outcome (HACAT [4]) | Potency (MCC-13) | Potency (MCC-26) | Potency (MKL-1) | Potency (MKL-2) | Potency (UISO) | Potency (WaGa) | Potency (C33A)

CC1(C)SCCN(S(=O)(=O)c2ccc(OCC#CCO)cc2)[C@@H]1C(=O)NO
inactive: max response (CRL-7250) -4.21% | max response (HEK293) -25.6% | outcome (KB-3-1) | max response (NIH3T3 [2]) -11.8% | Potency (MCC-13) | Potency (MCC-26) | Potency (MKL-2) | Potency (UISO)

CN[C@@H](C)C(=O)N[C@H]1CCCC[C@H]2CC[C@@H](C(=O)N[C@@H](c3ccccc3)c3cn(CCCCc4ccc(CCCCn5cc([C@@H](NC(=O)[C@@H]6CC[C@@H]7CCCC[C@H](NC(=O)[C@H](C)NC)C(=O)N76)c6ccccc6)nn5)cc4)nn3)N2C1=O
active: Potency (MKL-1) 23.5 µM | Potency (MKL-2) 9.35 µM
inactive: max response (CRL-7250) -4.97% | outcome (HEK293) | outcome (HaCat [1]) | outcome (NIH3T3 [2]) | outcome (HACAT [4]) | outcome (HEK293T) | Potency (MCC-13) | Potency (MCC-26) | outcome (NIH3T3 [3])

O=C1[C@H](Cc2ccc(O)cc2)N2C(=O)CCN(C(=O)NCc3ccccc3)[C@H]2CN1Cc1cccc2ccccc12
active: Potency (HEK293) 2.09 µM | Potency (HaCat [1]) 2.96 µM | Potency (KB-3-1) 16.6 µM | Potency (MKL-1) 14.8 µM | Potency (UISO) 4.69 µM | Potency (WaGa) 13.2 µM
inactive: max response (CRL-7250) -59.7% | Potency (MCC-26)

C#Cc1cccc(Nc2ncnc3cc(OCCOC)c(OCCOC)cc23)c1
inactive: max response (KB-3-1) -10.3% and -1.91% | Potency (MCC-13) | Potency (MCC-26) | Potency (MKL-1) | Potency (MKL-2) | Potency (C33A)
active: Potency (W2) 4.26 µM | Potency (CRL-7250) 18.7 µM and 8.41 µM | Potency (HEK293) 16.6 µM | Potency (HaCat [1]) 5.9 µM and 944 nM and 651 nM | Potency (WaGa) 29.6 µM
